Measurements as given in PubChem BioAssay (Tox21).
Results filed as inconclusive are left out. Where a call stands in place of a potency, no number is given. Calls of active or inactive are those of the source. Unless noted, the call rests on the fitted dose curve; in most records, active means well fitted curve in the direction sought with a large enough effect in the repeat runs; inconclusive means weak or mixed curves; inactive means no such curve, though single readings can be large; an effect the other way counts as inactive or inconclusive.

Tests used:
[1] = biological target: Peroxisome proliferator-activated receptor gamma (Homo sapiens) (UniProt P37231); test: qHTS assay to identify small molecule antagonists of the peroxisome proliferator-activated receptor gamma (PPARg) signaling pathway (AID 743191; calls by dose curve; further: nearly all actives have a fitted effect of over 30% in size; further: potency means the concentration at half of the fitted maximal effect)
Summary of the method: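 GeneBLAzer PPARg UAS-bla HEK293H cells carrying a UAS-driven beta-lactamase reporter were plated at 3000 cells/well, preincubated 5 h at 37C, then given compound for 17 h at 37C; LiveBLAzer B/G FRET substrate was read after 1 h at room temperature.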

[2] = qHTS assay to identify small molecule antagonists of the peroxisome proliferator-activated receptor gamma (PPARg) signaling pathway - cell viability counter screen (AID 743194); further: nearly all actives have a fitted effect of over 55% in size
Summary of the method: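 PPARg-UAS-bla HEK293H cells were plated, rested 5 h at 37 C, then treated with compounds plus rosiglitazone (50 nM final) for 17 h at 37 C; viability was then read by CellTiter-Glo luminescence after 30 min at room temperature.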

[3] = qHTS assay for small molecule agonists of the antioxidant response element (ARE) signaling pathway (AID 743202; active means well fitted activation curve with a large enough effect in the signal ratio in the repeat runs, not every such curve was filed as active; the % refers to the signal ratio; further: potency means the concentration at half of the fitted maximal effect)
Summary of the method: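 Compounds delivered in DMSO to ARE-bla HepG2 cells (2,000 cells/well, pre-incubated 5 h) and left 16 h at 37 C. LiveBLAzer B/G FRET substrate then added for 2 h at RT before fluorescence reading.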

[4] = qHTS assay for small molecule agonists of the antioxidant response element (ARE) signaling pathway - cell viability counter screen (AID 743203; calls by dose curve; further: nearly all actives have a fitted effect of over 55% in size)
Summary of the method: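 HepG2 cells carrying ARE-driven beta-lactamase; 2,000 cells/well; 5 hrs plating; compound pinned from DMSO; 16 hrs 37C/5% CO2; CellTiter-Glo added; 30 min RT; luminescence.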

[5] = qHTS assay for small molecule activators of the heat shock response signaling pathway - cell viability counter screen (AID 743209); further: nearly all actives have a fitted effect of over 50% in size
Summary of the method: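 Luminescence from CellTiter-Glo, added after the beta-lactamase FRET read, gave the viability signal. Cells were HSE-bla HeLa treated with DMSO-dissolved compounds for 5 h at 37 C following overnight plating.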

[6] = qHTS assay for small molecule activators of the heat shock response signaling pathway (AID 743210; active means well fitted activation curve with a large enough effect in the signal ratio in the repeat runs, with a control signal flat, not every such curve was filed as active; the % refers to the signal ratio;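 further: HeLa cells with beta-lactamase reporter driven by heat shock elements; series mostly up to about 63 µM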)
Summary of the method: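 Reporter gene assay: HeLa cells stably bearing an HSE-bla construct, compound treatment 5 h at 37 C, LiveBLAzer substrate 2.5 h at RT, fluorescence intensity.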

[7] = qHTS assay to identify small molecule agonists of the peroxisome proliferator-activated receptor delta (PPARd) signaling pathway - cell viability counter screen (AID 743211); further: nearly all actives have a fitted effect of over 55% in size
Summary of the method: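 Luminescent ATP viability assay (CellTiter-Glo, 30 min RT) in UAS-bla HEK293H cells carrying the PPAR delta reporter construct, 3000 cells/well, after a 17 h compound treatment at 37 C.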

[8] = qHTS assay to identify small molecule agonists of the farnesoid-X-receptor (FXR) signaling pathway - cell viability counter screen (AID 743218); further: nearly all actives have a fitted effect of over 45% in size
Summary of the method: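 HEK 293T FXR-bla cells; 5 h pre-incubation, 16 h compound exposure at 37 C; LiveBLAzer substrate 2 h RT, then CellTiter-Glo 30 min RT, luminescence.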

[9] = qHTS assay to identify small molecule antagonists of the farnesoid-X-receptor (FXR) signaling pathway - cell viability counter screen (AID 743221; active means well fitted cell-killing curve with a large enough effect in the repeat runs, not every such curve was filed as active; further: nearly all actives have a fitted effect of over 50% in size)
Summary of the method: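 In GeneBLAzer FXR-UAS-bla HEK 293T cells stimulated with 50 uM chenodeoxycholic acid (final), compounds acted for 16 h at 37 C. Viability was assessed afterwards by CellTiter-Glo luminescence.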

[10] = biological target: Vitamin D3 receptor (Homo sapiens) (UniProt P11473); test: qHTS assay to identify small molecule agonists of the vitamin D receptor (VDR) signaling pathway (AID 743222; calls by dose curve)
Summary of the method: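 VDR-bla cells, 2,000/well; 4 h preincubation 37C; cpd (DMSO) 16 h; LiveBLAzer B/G substrate 2 h RT; fluorescence intensity read.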

[11] = biological target: Vitamin D3 receptor (Homo sapiens) (UniProt P11473); test: qHTS assay to identify small molecule antagonists of the vitamin D receptor (VDR) signaling pathway (AID 743223; active means well fitted inhibition curve with a large enough effect in the signal ratio in the repeat runs, not every such curve was filed as active; the % refers to the signal ratio)
Summary of the method: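 Agonist 1alpha,25-dihydroxyvitamin D3 (3 nM in well) was added with each compound to VDR-bla cells preincubated 4 h. Cells stood 16 h at 37C, then FRET substrate 2 h at room temperature; fluorescence intensity recorded.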

[12] = qHTS assay to identify small molecule antagonists of the peroxisome proliferator-activated receptor delta (PPARd) signaling pathway - cell viability counter screen (AID 743213); further: nearly all actives have a fitted effect of over 50% in size
Summary of the method: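 In this counter screen, HEK293H cells carrying a UAS-beta-lactamase reporter are co-treated with test compounds and 300 nM L165041 (final) for 17 h at 37 C; cell viability is quantified by CellTiter-Glo luminescence.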

[13] = biological target: Peroxisome proliferator-activated receptor delta (Homo sapiens) (UniProt Q03181); test: qHTS assay to identify small molecule antagonists of the peroxisome proliferator-activated receptor delta (PPARd) signaling pathway (AID 743215; active means well fitted inhibition curve with a large enough effect in the signal ratio in the repeat runs, not every such curve was filed as active; the % refers to the signal ratio;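 further: cells stimulated with agonist L165041 at 300 nM final during compound exposure; series mostly up to about 62 µM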)
Summary of the method: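 Read-out is beta-lactamase FRET fluorescence, measured 2 h after substrate addition at room temperature. Beforehand, UAS-bla HEK293H cells carrying the PPARd reporter were exposed to compounds with L165041 at 300 nM final for 17 h at 37 C.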

[14] = biological target: Bile acid receptor (Homo sapiens) (UniProt Q96RI1); test: qHTS assay to identify small molecule antagonists of the farnesoid-X-receptor (FXR) signaling pathway (AID 743217; active means well fitted inhibition curve with a large enough effect in the signal ratio in the repeat runs, not every such curve was filed as active; the % refers to the signal ratio)
Summary of the method: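 HEK 293T FXR-UAS-bla, 5000 cells/well; compound + CDCA 50 uM final; 16 h, 37 °C; B/G FRET substrate 2 h RT; fluorescence.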

[15] = biological target: Bile acid receptor (Homo sapiens) (UniProt Q96RI1); test: qHTS assay to identify small molecule agonists of the farnesoid-X-receptor (FXR) signaling pathway (AID 743220; active means well fitted activation curve with a large enough effect in the signal ratio in the repeat runs, not every such curve was filed as active; the % refers to the signal ratio)
Summary of the method: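 Beta-lactamase reporter under UAS control in GeneBLAzer FXR HEK 293T cells (5000/well) measured with LiveBLAzer FRET substrate after 2 h at room temperature. Compound exposure lasted 16 h at 37C.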

[16] = qHTS assay to identify aromatase inhibitors - cell viability counter screen (AID 743084);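 further: cells stimulated with testosterone during compound exposure; nearly all actives have a fitted effect of over 55% in size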
[17] = qHTS assay to identify small molecule that activate the aryl hydrocarbon receptor (AhR) signaling pathway - cell viability counter screen (AID 743086);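 further: HepG2 liver cells carrying the AhR DRE luciferase reporter; series mostly up to about 70 µM; nearly all actives have a fitted effect of over 45% in size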
Summary of the method: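 HepG2-AhR-luc (HG2L7.5c1) cells, 4000/well, were preincubated 5 h at 37C, exposed to compound in qHTS format for 24 hr at 37C, then given CellTiter-Fluor for 30 min; viability was read as fluorescence in the reporter wells.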

[18] = biological target: Peroxisome proliferator-activated receptor delta (Homo sapiens) (UniProt Q03181); test: qHTS assay to identify small molecule agonists of the peroxisome proliferator-activated receptor delta (PPARd) signaling pathway (AID 743212; calls by dose curve)
Summary of the method: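 A PPARd-bla HEK293H line with beta-lactamase under an Upstream Activator Sequence is treated with compounds at 37 C. Substrate loading for 2 h at room temperature precedes the fluorescence measurement.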

[19] = biological target: Peroxisome proliferator-activated receptor gamma (Homo sapiens) (UniProt P37231); test: qHTS assay to identify small molecule agonists of the peroxisome proliferator-activated receptor gamma (PPARg) signaling pathway (AID 743094; active means well fitted activation curve with a large enough effect in the signal ratio in the repeat runs, not every such curve was filed as active; the % refers to the signal ratio)
Summary of the method: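 Beta-lactamase FRET fluorescence was the read-out after a 1 h room-temperature substrate step, following 17 h compound treatment at 37C of HEK293H cells expressing a UAS-driven bla reporter responsive to PPARg.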

[20] = biological target: Aryl hydrocarbon receptor (Homo sapiens) (UniProt P35869); test: qHTS assay to identify small molecule that activate the aryl hydrocarbon receptor (AhR) signaling pathway (AID 743085); further: nearly all actives have a fitted effect of over 15% in size; further: potency means the concentration at half of the fitted maximal effect;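 on activation: HG2L7.5c1 human HepG2 liver cells with stably integrated DRE-driven firefly reporter; series mostly up to about 70 µM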
Summary of the method: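 24 h compound exposure, 37C, HepG2-derived HG2L7.5c1 cells with DRE-responsive luciferase. Readouts: fluorescence viability, then luminescence at room temperature after 30 min.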

Bile acid receptor (Homo sapiens), sequence (Q96RI1 whole entry, looked up): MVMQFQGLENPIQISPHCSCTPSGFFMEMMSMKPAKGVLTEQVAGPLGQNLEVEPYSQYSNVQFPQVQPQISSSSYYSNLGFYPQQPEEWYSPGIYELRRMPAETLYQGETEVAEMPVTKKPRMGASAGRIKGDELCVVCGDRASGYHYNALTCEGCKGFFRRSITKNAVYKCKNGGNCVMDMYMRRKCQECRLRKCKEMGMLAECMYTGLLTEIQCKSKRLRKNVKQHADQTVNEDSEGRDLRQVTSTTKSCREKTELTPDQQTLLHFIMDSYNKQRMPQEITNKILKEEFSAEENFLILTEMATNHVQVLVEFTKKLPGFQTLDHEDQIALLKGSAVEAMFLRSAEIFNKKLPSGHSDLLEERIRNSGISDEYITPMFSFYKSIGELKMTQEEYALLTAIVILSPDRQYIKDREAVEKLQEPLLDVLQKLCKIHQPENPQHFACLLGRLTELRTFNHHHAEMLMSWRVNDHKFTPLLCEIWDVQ
Aryl hydrocarbon receptor (Homo sapiens), sequence (P35869 whole entry, looked up): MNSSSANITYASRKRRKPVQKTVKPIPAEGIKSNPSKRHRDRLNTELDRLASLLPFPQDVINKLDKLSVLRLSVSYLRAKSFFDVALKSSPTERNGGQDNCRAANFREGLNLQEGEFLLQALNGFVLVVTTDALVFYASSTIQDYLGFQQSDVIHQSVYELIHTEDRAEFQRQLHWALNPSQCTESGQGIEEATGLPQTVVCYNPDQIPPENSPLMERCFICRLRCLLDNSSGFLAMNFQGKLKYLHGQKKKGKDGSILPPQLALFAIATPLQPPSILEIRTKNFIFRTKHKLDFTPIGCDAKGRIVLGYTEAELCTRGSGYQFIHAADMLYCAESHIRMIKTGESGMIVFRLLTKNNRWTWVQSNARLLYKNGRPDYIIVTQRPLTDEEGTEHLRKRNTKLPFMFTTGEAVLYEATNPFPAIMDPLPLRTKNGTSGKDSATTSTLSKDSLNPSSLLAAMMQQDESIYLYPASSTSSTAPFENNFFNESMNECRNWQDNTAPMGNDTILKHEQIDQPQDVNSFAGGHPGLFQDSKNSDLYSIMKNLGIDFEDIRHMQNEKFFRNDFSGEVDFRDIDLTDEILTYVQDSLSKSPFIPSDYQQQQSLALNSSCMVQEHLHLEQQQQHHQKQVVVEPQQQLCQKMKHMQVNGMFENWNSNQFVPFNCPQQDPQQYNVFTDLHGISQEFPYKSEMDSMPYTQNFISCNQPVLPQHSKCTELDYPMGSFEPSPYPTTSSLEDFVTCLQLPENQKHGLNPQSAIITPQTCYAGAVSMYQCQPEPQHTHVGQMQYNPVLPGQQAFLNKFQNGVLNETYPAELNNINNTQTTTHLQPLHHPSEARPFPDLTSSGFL
Peroxisome proliferator-activated receptor delta (Homo sapiens), sequence (Q03181 whole entry, looked up): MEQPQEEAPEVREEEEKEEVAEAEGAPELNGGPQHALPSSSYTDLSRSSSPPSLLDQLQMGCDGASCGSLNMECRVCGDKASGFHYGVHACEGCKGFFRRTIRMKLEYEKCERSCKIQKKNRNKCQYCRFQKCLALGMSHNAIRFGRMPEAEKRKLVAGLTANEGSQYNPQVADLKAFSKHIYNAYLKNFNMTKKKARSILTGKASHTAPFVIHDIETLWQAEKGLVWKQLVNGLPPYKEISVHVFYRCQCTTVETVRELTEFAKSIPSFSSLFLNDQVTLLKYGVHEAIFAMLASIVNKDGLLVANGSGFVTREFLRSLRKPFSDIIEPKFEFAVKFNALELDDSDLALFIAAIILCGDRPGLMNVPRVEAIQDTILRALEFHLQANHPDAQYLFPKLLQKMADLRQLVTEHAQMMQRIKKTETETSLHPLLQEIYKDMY
Vitamin D3 receptor (Homo sapiens), sequence (P11473 whole entry, looked up): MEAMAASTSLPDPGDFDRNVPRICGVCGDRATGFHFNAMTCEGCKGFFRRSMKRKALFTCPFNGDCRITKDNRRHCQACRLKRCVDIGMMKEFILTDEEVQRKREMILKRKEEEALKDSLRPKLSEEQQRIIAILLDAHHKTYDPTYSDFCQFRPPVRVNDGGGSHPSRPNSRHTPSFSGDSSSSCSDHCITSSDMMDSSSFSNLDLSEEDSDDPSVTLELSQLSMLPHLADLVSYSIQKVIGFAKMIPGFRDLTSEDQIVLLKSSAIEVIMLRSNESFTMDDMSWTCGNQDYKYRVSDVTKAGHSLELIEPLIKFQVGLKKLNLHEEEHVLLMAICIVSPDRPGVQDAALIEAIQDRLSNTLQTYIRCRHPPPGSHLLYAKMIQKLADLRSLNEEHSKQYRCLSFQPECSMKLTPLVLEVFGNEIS
Peroxisome proliferator-activated receptor gamma (Homo sapiens), sequence (P37231 whole entry, looked up): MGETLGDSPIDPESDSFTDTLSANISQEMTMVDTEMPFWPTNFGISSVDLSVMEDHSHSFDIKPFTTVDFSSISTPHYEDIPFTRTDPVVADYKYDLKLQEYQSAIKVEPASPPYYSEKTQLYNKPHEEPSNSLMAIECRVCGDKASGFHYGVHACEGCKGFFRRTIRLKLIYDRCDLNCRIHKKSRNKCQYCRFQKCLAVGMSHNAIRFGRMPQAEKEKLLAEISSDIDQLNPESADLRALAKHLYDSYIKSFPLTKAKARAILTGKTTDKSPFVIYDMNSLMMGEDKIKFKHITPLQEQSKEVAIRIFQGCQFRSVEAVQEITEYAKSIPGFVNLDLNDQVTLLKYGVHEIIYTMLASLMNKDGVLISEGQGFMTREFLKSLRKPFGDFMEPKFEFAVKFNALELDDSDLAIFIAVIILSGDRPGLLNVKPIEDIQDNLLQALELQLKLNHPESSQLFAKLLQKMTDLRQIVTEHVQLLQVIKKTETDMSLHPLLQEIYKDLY

SMILES | Potency [1] | Potency [2] | Potency [3] | Potency [4] | outcome [5] | outcome [6] | Potency [7] | Potency [8] | Potency [9] | outcome [10] | outcome [11] | Potency [12] | outcome [13] | outcome [14] | outcome [15] | Potency [16] | Potency [17] | Potency [18] | Potency [19] | Potency [20]
O=C(OCCN1CCOCC1)c1cccnc1Nc1cccc(C(F)(F)F)c1 | inactive | inactive | 26.6 µM (active) | inactive | inactive | inactive | inactive | inactive | inactive | inactive | inactive |  |  |  |  |  |  |  |  | 
CCC(=O)O[C@]1(C(=O)COC)[C@@H](C)C[C@H]2[C@@H]3CCC4=CC(=O)C=C[C@]4(C)C3(F)[C@@H](O)C[C@@]21C (some centres undefined) | inactive | inactive | inactive | inactive |  | inactive | inactive | inactive | inactive | inactive | inactive | inactive | inactive | inactive | inactive |  |  |  |  | 
CC(=O)c1cccnc1 |  |  |  | inactive | inactive |  | inactive |  | inactive | inactive |  | inactive | inactive |  |  | inactive | inactive | inactive |  | 
Nc1ccc(C(=O)Oc2ccccc2)c(O)c1 | inactive | inactive | inactive | inactive | inactive | inactive | inactive |  | inactive | inactive | inactive | inactive |  | inactive | inactive |  | inactive | inactive | inactive | 
CC(=O)Nc1cccc(N)c1 | inactive | inactive |  | inactive | inactive | inactive | inactive | inactive |  | inactive | inactive |  | inactive |  | inactive |  | inactive | inactive | inactive | 62 µM (active)
O=C(C1CCCCC1)N1CC(=O)N2CCCc3ccccc3C2C1 (centres undefined) |  | inactive |  | inactive |  | inactive | inactive | inactive | inactive |  |  | inactive | inactive |  |  |  |  |  |  | 
Nc1ccccc1Nc1ccccc1 | 43.8 µM (active) | inactive |  |  | inactive |  | inactive |  | inactive |  |  | inactive |  |  |  |  | inactive |  |  | 
CCc1c(C)[nH]c2c1C(=O)C(CN1CCOCC1)CC2 (centres undefined) |  | inactive | inactive | inactive | inactive |  | inactive | inactive | inactive | inactive | inactive | inactive | inactive | inactive | inactive |  | inactive | inactive |  | 
Cc1cc(SC2=C(O)C[C@@](CCc3ccc(N)cc3)(C(C)C)OC2=O)c(C(C)(C)C)cc1CO |  | inactive |  | inactive | inactive | inactive | inactive | inactive | inactive | inactive | inactive | inactive |  |  | inactive |  | inactive | inactive |  | 
O=C1c2ccccc2C(=O)c2c1ccc(O)c2O |  | inactive |  | inactive | inactive |  | inactive |  | inactive |  |  | inactive | inactive |  |  |  | inactive |  | inactive | 29.8 µM (active)
CC(C)CCCCCCCOC(=O)c1ccc(C(=O)OCCCCCCCC(C)C)c(C(=O)OCCCCCCCC(C)C)c1 | inactive | inactive | inactive | inactive | inactive |  | inactive |  | inactive | inactive |  | inactive | inactive |  |  | inactive |  | inactive |  | 
CCc1cnc(C(=O)O)c(C(=O)O)c1 | inactive | inactive | inactive | inactive | inactive | inactive | inactive | inactive | inactive | inactive | inactive | inactive |  |  |  |  | inactive | inactive | inactive | inactive
C/C(=C\C(C)CC(C)CC(C)C)C1CC(=O)OC1=O (centres undefined) | inactive | inactive |  | inactive | inactive | inactive | inactive | inactive | inactive | inactive |  | inactive | inactive |  |  |  | inactive |  | inactive | 
CC(C)(C)c1cc(C=O)cc(C(C)(C)C)c1O | inactive | inactive | inactive | inactive | inactive | inactive | inactive | inactive | inactive | inactive | inactive |  |  | inactive | inactive |  |  |  |  | 
O=C(Nc1ccccc1)c1cc([N+](=O)[O-])ccc1Cl |  | inactive | 7.7 µM (active) | inactive | inactive |  | inactive | inactive | inactive |  |  | inactive |  |  | inactive |  |  | inactive | inactive | 54.5 µM (active)
[O-][n+]1ccc(Cl)cc1 |  | inactive | inactive | inactive | inactive | inactive | inactive |  | inactive | inactive | inactive | inactive | inactive | inactive | inactive |  | inactive | inactive |  | 
C[C@H]1C[C@H]2[C@@H]3CCC4=CC(=O)C=C[C@]4(C)[C@@]3(F)[C@@H](O)C[C@]2(C)[C@@]1(O)C(=O)COP(=O)(O)O |  | inactive | inactive | inactive | inactive | inactive | inactive | inactive | inactive | inactive | inactive | inactive | inactive |  |  | inactive |  |  | inactive | 
